The values below come from PubChem BioAssay.

The test system of assay [1] is Human papillomavirus type 1a protein E7 (residues 44-93). Kind of assay: small molecules binding HPV E7 44-93 – biochemical, small-molecule microarray, residues 44-93, 635 nm fluorescence, primary screen (AID 1108).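 Note: E7 fragment applied at 1 µg/mL in TBST for 1 h at 4 C; score combines spot fluorescence with its signal to noise ratio.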 To be noted: fluorescence 635 nm, higher = more signal.
Assay [2] is described as follows: hepatitis C replication reporter changes, two-sided – Huh7 cells, luciferase reporter, HCV replication inhibitor project, primary screen (AID 1109).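 Note: huh7 hepatoma cells harbouring a luciferase neomycin HCV replicon reporter; luciferase luminescence as measure of HCV replicon replication; test concentration not given here.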 Conditions: Huh7 HCV replicon luciferase reporter, 48 h; higher = more signal. (In general: Reporter assays use an easily measured gene product as a stand-in for the process of interest.)
Assay [3] addresses Left-right determination factor 2 (Homo sapiens) (UniProt O00292). Kind of assay: small molecules binding LEFTY2 protein – biochemical, small-molecule microarray, 635 nm fluorescence scan, primary screen (AID 1110). Conditions: higher = more signal.
The target of assay [4] is Calmodulin-1 (Homo sapiens) (UniProt P0DP23). Kind of assay: small molecules binding calmodulin-1 with EGTA – biochemical, small-molecule microarray, Cy5-labelled CALM1, profiling panel (AID 1111).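 Note: labelled calmodulin applied in Tris saline Tween buffer holding calcium plus EGTA and DTT.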 To be noted: Cy5-CALM1 binding fluorescence, higher = more signal.
Assay [5] has the same target. Kind of assay: small molecules binding Ca-loaded calmodulin-1 – biochemical, small-molecule microarray, Cy5-labelled CALM1, plus calcium, artefact control for SMM control-protein annotation, profiling panel (AID 1112).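 Note: score merges spot fluorescence with signal to noise from triplicate slides.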 To be noted: Cy5-CALM1 binding fluorescence, higher = more signal.
Assay [6] in a line: probe aWnt5a binding to arrayed compounds – biochemical, biotinylated probe, 635/667 nm fluorescence, primary screen (AID 1113).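 Note: score merges 667 nm fluorescence intensity with signal-to-noise per printed feature.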 Conditions: small-molecule microarray, higher = more signal.
Assay [7] can be described thus: probe aShh binding to arrayed compounds – biochemical, biotinylated probe, 635/667 nm fluorescence, primary screen (AID 1114).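 Note: probe is biotin-labelled aShh protein from a stem cell growth factor screen; measures binding of labelled protein to compounds printed on the slide; score merges feature fluorescence at 667 nm with signal-to-noise.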 Conditions: small-molecule microarray, higher = more signal.
Assay [8] in a line: probe aNog binding to arrayed compounds – biochemical, biotinylated probe, 635/667 nm fluorescence, primary screen (AID 1115).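 Note: probe is biotinylated aNog protein used at 0.15 µg/mL for 1 h at 4 C; z-score combines 667 nm fluorescence of each spot with its signal to noise.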 To be noted: small-molecule microarray, higher = more signal.
The target of assay [9] is Torsin-1A-interacting protein 1 (Homo sapiens) (UniProt Q5JTV8). Kind of assay: compound microarray binding of lysate hLAP1 – cell lysate, small-molecule microarray, COS7 lysate, 635/667 nm fluorescence, primary screen (AID 1116). Conditions: 635 nm fluorescence, higher = more signal.
Sequence of Torsin-1A-interacting protein 1 (Homo sapiens) (Q5JTV8 whole entry, looked up): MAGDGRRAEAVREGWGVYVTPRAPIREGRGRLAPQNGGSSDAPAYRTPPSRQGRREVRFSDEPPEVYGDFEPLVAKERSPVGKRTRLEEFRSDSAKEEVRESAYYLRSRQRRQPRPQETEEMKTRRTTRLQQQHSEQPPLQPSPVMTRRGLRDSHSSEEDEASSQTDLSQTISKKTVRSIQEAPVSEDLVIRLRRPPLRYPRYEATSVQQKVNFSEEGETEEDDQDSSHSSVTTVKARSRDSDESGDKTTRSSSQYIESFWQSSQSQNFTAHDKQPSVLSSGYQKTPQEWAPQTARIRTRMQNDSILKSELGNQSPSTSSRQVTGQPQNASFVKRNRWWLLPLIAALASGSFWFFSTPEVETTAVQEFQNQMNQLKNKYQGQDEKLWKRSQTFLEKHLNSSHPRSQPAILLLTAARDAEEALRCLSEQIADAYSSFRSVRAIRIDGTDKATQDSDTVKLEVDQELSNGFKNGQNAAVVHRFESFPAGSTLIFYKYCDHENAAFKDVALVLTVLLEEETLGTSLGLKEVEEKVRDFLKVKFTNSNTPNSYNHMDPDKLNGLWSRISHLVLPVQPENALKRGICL
The target in assay [10] is Alpha-bungarotoxin (Bungarus multicinctus) (UniProt P60615). Kind of assay: compounds binding labelled alpha-BTX control protein – biochemical, small-molecule microarray, Alexa647 label, 635/667 nm fluorescence, artefact control for SMM control protein annotation, profiling panel (AID 1117). To be noted: alpha-BTX-A647 binding fluorescence, higher = more signal.
Sequence of Alpha-bungarotoxin (Bungarus multicinctus) (P60615 whole entry, looked up): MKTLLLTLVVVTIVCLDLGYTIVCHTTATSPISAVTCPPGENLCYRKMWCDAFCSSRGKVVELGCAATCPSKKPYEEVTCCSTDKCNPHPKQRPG
In assay [11] the target is Albumin (Bos taurus) (UniProt P02769). Kind of assay: compounds binding labelled BSA control protein – biochemical, small-molecule microarray, Alexa647 label, 635/667 nm fluorescence, artefact control for SMM control protein annotation, profiling panel (AID 1118).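 Note: score merges 667 nm emission intensity and signal-to-noise per printed compound spot.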 Conditions: BSA-A647 binding, fluorescence 635 nm, higher = more signal.
Sequence of Albumin (Bos taurus) (P02769 whole entry, looked up): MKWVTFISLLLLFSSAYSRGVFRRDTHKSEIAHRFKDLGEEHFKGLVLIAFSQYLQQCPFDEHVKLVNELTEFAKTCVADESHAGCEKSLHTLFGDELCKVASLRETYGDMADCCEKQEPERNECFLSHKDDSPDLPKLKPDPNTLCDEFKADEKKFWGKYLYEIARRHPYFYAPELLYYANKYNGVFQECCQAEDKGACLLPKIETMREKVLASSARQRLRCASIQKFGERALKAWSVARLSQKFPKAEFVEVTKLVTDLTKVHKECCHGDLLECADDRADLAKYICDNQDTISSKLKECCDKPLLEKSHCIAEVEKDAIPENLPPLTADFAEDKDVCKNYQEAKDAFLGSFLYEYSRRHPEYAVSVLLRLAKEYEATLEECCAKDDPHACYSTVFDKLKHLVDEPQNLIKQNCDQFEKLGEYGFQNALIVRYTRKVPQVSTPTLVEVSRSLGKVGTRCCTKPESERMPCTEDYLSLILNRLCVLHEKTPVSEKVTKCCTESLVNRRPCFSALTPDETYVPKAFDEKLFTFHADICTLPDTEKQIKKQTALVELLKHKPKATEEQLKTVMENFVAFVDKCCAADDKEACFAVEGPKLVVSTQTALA
The nature of assay [12]: probe aXIP binding to arrayed compounds – biochemical, NeuroSMM set, 635/667 nm fluorescence, primary screen (AID 1119).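 Note: probe is the protein aXip251-270 applied at 1 µg/mL to compound-printed slides; binding of probe to printed compounds measured as 667 nm fluorescence plus signal to noise.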 To be noted: small-molecule microarray, higher = more signal, called active from +8 up or from −8 down.
A short description of assay [13]: probe aNOTCH3 binding on compound microarray – biochemical, small-molecule microarray, 635/667 nm fluorescence, primary screen (AID 1120).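 Note: probe is a biotin-tagged antibody raised against NOTCH3 rather than NOTCH3 protein; score merges spot fluorescence near 667 nm with spot signal to noise.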 Conditions: higher = more signal.
The nature of assay [14]: probe aNOTCH2 binding on compound microarray – biochemical, small-molecule microarray, 635/667 nm fluorescence, primary screen (AID 1121).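 Note: score merges feature fluorescence read at 667 nm with its signal to noise.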 Conditions: higher = more signal.
Assay [15] has as its target Carbonic anhydrase 2 (Homo sapiens) (UniProt P00918). Kind of assay: compounds binding carbonic anhydrase 2 – biochemical, small-molecule microarray, Alexa647-labelled CAII, profiling panel (AID 1122). Conditions: CAII-A647 binding fluorescence, higher = more signal.
The nature of assay [16]: COS7 lysate on small-molecule microarray, probe aHis, 635 nm (AID 1123).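 Note: z-score combines 667nm fluorescence intensity with signal-to-noise per printed compound spot.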 To be noted: COS7 cell lysate, fluorescence, higher = more signal.
Assay [17] in a line: probe aLAP1 signal on lysate-treated microarray – cell lysate, small-molecule microarray, COS7 lysate, primary screen (AID 1124).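 Note: lysate comes from COS7 cells expressing LAP1 and is applied at 0.3 µg/mL; score merges spot fluorescence near 667 nm with signal-to-noise over triplicate slides.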 To be noted: probe aLAP1, fluorescence, higher = more signal.
The subject of assay [18] is Sam68 (KHDRBS1). Kind of assay: compounds binding KHDRBS1 protein – biochemical, small-molecule microarray, 635 nm fluorescence, primary screen (AID 1125).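 Note: score merges 667 nm channel intensity with signal to noise over triplicate slides.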 Conditions: higher = more signal.
In assay [19] the test system is Chordin-like protein 2 (CHRDL2). Kind of assay: compounds binding chordin-like 2 – biochemical, small-molecule microarray, 635 nm fluorescence, primary screen (AID 1126).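 Note: printed compound slides probed with Chrdl2 protein at 4 µg/mL for 1 h at 4 C; score merges 667 nm emission intensity with signal to noise over three replicate slides.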 Conditions: fluorescence 635 nm, higher = more signal.
The target of assay [20] is Concanavalin-A (Canavalia ensiformis) (UniProt P02866). Kind of assay: compounds binding concanavalin A lectin – biochemical, small-molecule microarray, Alexa647 label, 635 nm, artefact control for SMM control protein annotation, primary screen (AID 1127).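 Note: z combines 667 nm emission intensity with signal-to-noise across three replicate slides.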 To be noted: ConA-A647 binding fluorescence, higher = more signal.
Sequence of Concanavalin-A (Canavalia ensiformis) (P02866 whole entry, looked up): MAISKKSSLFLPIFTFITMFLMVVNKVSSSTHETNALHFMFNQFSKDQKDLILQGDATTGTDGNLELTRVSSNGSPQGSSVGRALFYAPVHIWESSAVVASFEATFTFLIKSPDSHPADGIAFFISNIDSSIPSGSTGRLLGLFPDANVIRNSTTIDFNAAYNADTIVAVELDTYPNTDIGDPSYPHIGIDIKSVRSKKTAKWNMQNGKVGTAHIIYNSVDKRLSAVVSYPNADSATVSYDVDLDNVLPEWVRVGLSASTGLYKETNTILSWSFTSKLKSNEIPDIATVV

Structures are written as SMILES. Calls of active or inactive are those of the source.

Sequence of Left-right determination factor 2 (Homo sapiens) (O00292 whole entry, looked up): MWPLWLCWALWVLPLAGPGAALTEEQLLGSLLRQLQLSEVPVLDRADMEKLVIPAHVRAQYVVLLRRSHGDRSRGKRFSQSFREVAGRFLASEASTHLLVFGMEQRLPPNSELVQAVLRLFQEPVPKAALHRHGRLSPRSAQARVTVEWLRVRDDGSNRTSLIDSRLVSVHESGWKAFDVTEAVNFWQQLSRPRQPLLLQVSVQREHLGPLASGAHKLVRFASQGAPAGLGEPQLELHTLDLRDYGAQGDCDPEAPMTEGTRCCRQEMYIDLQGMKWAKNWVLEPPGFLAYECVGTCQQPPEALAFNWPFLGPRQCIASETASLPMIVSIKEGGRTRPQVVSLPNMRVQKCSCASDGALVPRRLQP

With `C[N+](C)(C)CCCC[C@@H]1NC(=O)[C@H]2C[C@@H](C(=O)NCCCCCCNC(=O)CS)[C@@H](c3ccc(O)cc3)N2C1=O`, the composite z-score in assay [1] was -1.07; in assay [3] it was -1.4; in [4], -0.493; in assay [5] it was 0.55; in assay [6], -0.178; in [7] it was -0.138. Further, the composite z-score in assay [8] is -0.0604; in assay [9], 1.51; in assay [10], 0.539; in assay [11], 0.329; in assay [13], -0.437; in assay [14], -0.0764. Moreover, the composite z-score in [15] was 0.501; in assay [16] it was 0.483; in assay [17], 1.49; in [18], -0.611; in assay [19], 0.0077; in assay [20], -2.35. The compound further returned a z-score in [2] of -0.237. Besides, the composite Z-score in [12] is -0.921 (inactive).
For `Cc1ccc(/C=C/C=O)cc1`, the composite z-score is 0.134 in assay [1]; -0.419 in assay [3]; 0.619 in [4]; -0.524 in [5]; -0.213 in [6]; -0.0146 in assay [7]. Moreover, the composite z-score was -0.299 in assay [8]; -0.0785 in [9]; 0.185 in [10]; 0.931 in assay [11]; -0.217 in assay [13]; -0.117 in [14]. Also, the composite z-score in [15] was -0.287; in assay [16], 0.206; in assay [17], 0.127; in [18], -0.912; in assay [19] it was 0.24; in [20], -0.156. This compound also gave a z-score in assay [2] of 0.626. Besides, in assay [12], the composite Z-score is 0.421 (inactive).
With `C#CCN(C/C=C/c1ccccc1)[C@H](CO)c1ccccc1`, the composite z-score in [1] was -0.414; in assay [3] it was 0.171; in [4], -0.653; in assay [5], -0.472; in assay [6] it was -0.0919; in assay [7], -0.262. Besides, the composite z-score in assay [8] was -0.326; in assay [9] it was -0.0349; in [10], -0.0338; in assay [11] it was -0.287; in assay [13], -0.274; in assay [14], -0.196. In addition, the composite z-score in assay [15] is 0.0571; in assay [16] it was -0.128; in assay [17], -0.0886; in assay [18], -0.142; in assay [19], -0.0231; in [20], -0.159. Moreover, the z-score in [2] was -1.74. For the same compound, in assay [12], the composite Z-score was -0.014 (inactive).
Turning to `CCCC=C(CCC)[C@@H](NS(=O)(=O)c1ccc(Cl)cc1)c1ccc(C(=O)OC)cc1`, the composite z-score was 1.31 in assay [1]; -0.0953 in assay [3]; -0.246 in assay [4]; -0.526 in assay [5]; -0.183 in assay [6]; -0.0386 in [7]. For the same compound, the composite z-score in assay [8] was -0.201; in assay [9], 0.892; in [10] it was 1.29; in assay [11] it was 0.196; in assay [13] it was -0.0111; in [14] it was 0.0703. Also, the composite z-score in assay [15] was 0.805; in [16], 0.314; in [17] it was -0.159; in [18] it was 0.674; in assay [19], -0.0433; in assay [20], 0.627. Also, the z-score in [2] came out at 0.677. Also, the composite Z-score in assay [12] was -0.243 (inactive).
As for `COc1ccc([Si](C)(C)[C@H]2[C@H](CCO)O[C@@]3(C(=O)N(Cc4ccccc4)c4ccc(N5CCCCC5=O)cc43)[C@@H]2C)cc1`, the composite z-score in assay [1] is 0.668; in assay [3], -0.161; in assay [4] it was 0.674; in assay [5], 0.167; in [6] it was -0.0685; in [7] it was -0.156. In addition, the composite z-score is -0.135 in assay [8]; 0.652 in assay [9]; 0.883 in assay [10]; 0.78 in assay [11]; -0.0918 in assay [13]; -0.133 in [14]. The composite z-score amounted to 0.342 in assay [15]; 0.376 in [16]; 0.237 in [17]; 0.965 in assay [18]; 0.207 in [19]; 0.905 in assay [20]. The compound further showed a z-score in assay [2] of -5.03. The composite Z-score in assay [12] is 0.388 (inactive).
Consider `C=CCC(OC(C)=O)[C@@H]1[C@@H](N(Cc2ccc(-c3cccc(C(F)(F)F)c3)o2)C(=O)c2cccc3ccccc23)c2cc(OCCCO)ccc2N1C(=O)Cc1ccc2ccccc2c1` (stereo not given in full), for which the composite z-score in assay [1] was -0.168; in assay [3], -0.648; in assay [4], 0.0134; in [5], 0.242; in [6], -0.0597; in assay [7] it was 0.123. The composite z-score in assay [8] is -0.398; in assay [9], 0.0212; in assay [10] it was 0.794; in [11], 0.426; in assay [13], -0.0465; in [14], -0.102. Also, the composite z-score is 0.0886 in [15]; 0.58 in assay [16]; -0.0395 in [17]; 0.153 in [18]; 0.421 in assay [19]; -0.146 in [20]. In [2], this compound had a z-score of 0.395. Also, the composite Z-score in assay [12] was 0.111 (inactive).
